Results on nine compounds are retold here after PubChem BioAssay (NCI).

Some test systems named below: SR leukemia; RPMI-8226 leukemia; OVCAR-5 ovarian; OVCAR-4 ovarian; SK-OV-3 ovarian; IGROV1 ovarian; OVCAR-3 ovarian; NCI/ADR-RES ovarian; T-47D breast; BT-549 breast; MDA-MB-435 melanoma; SW-620 colon; MCF7 breast; HCT-116 colon; KM12 colon; HCC-2998 colon; OVCAR-8 ovarian; HS 578T breast.
Common to all, as to test: NCI-60 one-dose screen, 48 h (100 = growth as untreated, 0 = no growth, -100 = all killed)
Holding throughout (conditions): 10 µM unless noted

The panel holds about 83,000 compounds, 20% with a hit somewhere; the sample as a whole holds those more often.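 Cells were grown in 96-well plates and exposed to the test compound at a single concentration for 48 hours; results are reported as percent growth, with values below 10 considered active.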 A number with no mark means an inactive call. Active and inactive are the calls of the source.

Take `CCCc1cc(=O)oc2c3c(c4c(c12)OC(C)(C)C=C4)O[C@@H](C)[C@H](C)C3=O`: the growth was 65.4% in the assay on SR leukemia; 56.1% in the assay on RPMI-8226 leukemia; -19.4% (active) in the assay with OVCAR-5 ovarian; 67.8% in the assay with OVCAR-4 ovarian; 92.3% with SK-OV-3 ovarian; 74.8% with IGROV1 ovarian. Also, the growth in the assay on OVCAR-3 ovarian is 86.6%; with NCI/ADR-RES ovarian, 0.517% (active); with T-47D breast, 41.5%; in the assay on BT-549 breast it was 68.7%; in the assay with MDA-MB-435 melanoma it was 96.2%; in the assay with SW-620 colon, 71.6%. Also, the growth with MCF7 breast was 56.4%; in the assay with HCT-116 colon, 35.8%; in the assay on KM12 colon, 70.4%.
With `COc1cc(/C=C/C(=O)c2cccc(-n3cc(-c4ccc(Cl)cc4)[nH]c3=O)c2)cc(OC)c1OC`, the growth was -15.8% (active) with SR leukemia; -27.1% (active) in the assay on RPMI-8226 leukemia; 76.9% in the assay with OVCAR-4 ovarian; 84.8% in the assay with SK-OV-3 ovarian; 13.1% with IGROV1 ovarian; 15.8% with OVCAR-3 ovarian. Further, the growth with T-47D breast is 41.1%; in the assay with BT-549 breast, 86.2%; in the assay with MDA-MB-435 melanoma, 27.1%; with SW-620 colon, -19.4% (active); in the assay with MCF7 breast, 11.9%; with HCT-116 colon, -45.7% (active). Further, the results for the growth in the assay with HCC-2998 colon and in the assay with KM12 colon were 75.8% and 46%, respectively.
Turning to `CN(C)CCn1cc(-c2ccc3c(Nc4ccc(CC(=O)Nc5cccc(F)c5)cc4)ncnc3c2)cn1`, the growth in the assay on SR leukemia is -20% [30 µM] (active); in the assay on OVCAR-8 ovarian, -29.2% [30 µM] (active); in the assay on OVCAR-5 ovarian, -91.8% [30 µM] (active); in the assay with OVCAR-4 ovarian, -76.5% [30 µM] (active); in the assay on SK-OV-3 ovarian, -26.4% [30 µM] (active); with IGROV1 ovarian it was -65.3% [30 µM] (active). Also, the growth in the assay with OVCAR-3 ovarian is -78% [30 µM] (active); in the assay on HS 578T breast, -48.7% [30 µM] (active); with NCI/ADR-RES ovarian, 52.4% [30 µM]; in the assay with T-47D breast, -39.7% [30 µM] (active); in the assay with BT-549 breast it was -9.36% [30 µM] (active); in the assay on MDA-MB-435 melanoma, -71.7% [30 µM] (active). In addition, the growth with SW-620 colon is -64.2% [30 µM] (active); in the assay on MCF7 breast, -56.9% [30 µM] (active); in the assay on HCT-116 colon it was -11.9% [30 µM] (active); in the assay on HCC-2998 colon, -91.5% [30 µM] (active); in the assay on KM12 colon, -83.6% [30 µM] (active).
For `C=C1C(=O)O[C@H]2[C@H]1CC/C(COC(=O)/C=C\C(=O)NCc1ccc(Cn3c(=O)sn(CCCI)c3=O)cc1)=C\CC[C@@]1(C)O[C@@H]21`, the growth in the assay on SR leukemia was -48% (active); in the assay with OVCAR-8 ovarian, -1.28% (active); in the assay with OVCAR-5 ovarian, -83.9% (active); in the assay with OVCAR-4 ovarian, -89.4% (active); in the assay with SK-OV-3 ovarian it was 42.9%; in the assay on IGROV1 ovarian, -98.3% (active). In addition, the growth with OVCAR-3 ovarian is -93% (active); in the assay with HS 578T breast it was -40.2% (active); with NCI/ADR-RES ovarian, 1.52% (active); with T-47D breast, -48.3% (active); in the assay on BT-549 breast, -56.2% (active); in the assay on MDA-MB-435 melanoma, -83.8% (active). Moreover, the growth in the assay on SW-620 colon is -76.3% (active); in the assay on MCF7 breast, -53.5% (active); with HCT-116 colon, -48.8% (active); with HCC-2998 colon it was -77.8% (active); in the assay on KM12 colon, -77% (active).
Turning to `CCOC(=O)c1sc2ccc(NCc3nc[nH]c3C)cc2c1NC(=O)c1cc(OC)c(OC)c(OC)c1`, the growth is 10.4% in the assay with SR leukemia; 80.1% with RPMI-8226 leukemia; 96.7% in the assay on OVCAR-5 ovarian; 98.1% in the assay with SK-OV-3 ovarian; 89.5% in the assay on IGROV1 ovarian; 94% in the assay with OVCAR-3 ovarian. Besides, the growth in the assay on HS 578T breast is 99.2%; in the assay on NCI/ADR-RES ovarian it was 91.7%; in the assay on T-47D breast, 76.2%; with BT-549 breast, 94.8%; in the assay with MDA-MB-435 melanoma, 71.7%; with SW-620 colon, 79.8%. Also, the figures for the growth in the assay on MCF7 breast, with HCT-116 colon and in the assay with HCC-2998 colon were 62.6%, 55.4% and 106%, respectively.
As for `COc1ccc(OC)c(C(=O)Nc2cccc(-c3cc(=O)c4ccccc4o3)c2)c1`, the growth in the assay with SR leukemia was 80%; in the assay on OVCAR-8 ovarian, 63.3%; in the assay with OVCAR-5 ovarian, 95.4%; in the assay with OVCAR-4 ovarian, 73.3%; in the assay with SK-OV-3 ovarian, 52.6%; in the assay with IGROV1 ovarian it was 104%. Also, the growth was 110% in the assay on OVCAR-3 ovarian; 68.3% in the assay on HS 578T breast; 80.2% in the assay with NCI/ADR-RES ovarian; 85.6% in the assay on T-47D breast; 88.2% with BT-549 breast; 96.2% in the assay with MDA-MB-435 melanoma. Besides, the growth is 96.8% with SW-620 colon; 92% in the assay with MCF7 breast; 88% in the assay with HCT-116 colon; 104% with HCC-2998 colon; 92.5% with KM12 colon.
Regarding `C=C1C(=O)O[C@H]2[C@H]1CC/C(COC(=O)/C=C\C(=O)NCc1ccc(Cn3c(=O)sn(-c4ccc(Cl)cc4)c3=O)cc1)=C\CC[C@@]1(C)O[C@@H]21`, the growth in the assay on SR leukemia was -46.3% (active); with OVCAR-8 ovarian, -12% (active); with OVCAR-5 ovarian, -86.2% (active); with OVCAR-4 ovarian, -78.4% (active); in the assay on SK-OV-3 ovarian, 52.4%; in the assay on IGROV1 ovarian, -99.5% (active). In addition, the growth with OVCAR-3 ovarian is -97.6% (active); in the assay on HS 578T breast, -18.2% (active); in the assay on NCI/ADR-RES ovarian, -6.62% (active); in the assay with T-47D breast it was -44.1% (active); in the assay with BT-549 breast it was -40.9% (active); with MDA-MB-435 melanoma, -80.3% (active). Moreover, the growth was -65.7% (active) in the assay with SW-620 colon; -52% (active) in the assay with MCF7 breast; -66% (active) with HCT-116 colon; -76.8% (active) with HCC-2998 colon; -72.7% (active) in the assay with KM12 colon.
As for `O=C(Oc1ccc[nH]c1=O)c1cc([N+](=O)[O-])cc([N+](=O)[O-])c1`, the growth in the assay on SR leukemia is 136%; in the assay with OVCAR-8 ovarian it was 93.6%; with OVCAR-5 ovarian it was 106%; in the assay with OVCAR-4 ovarian, 110%; in the assay on SK-OV-3 ovarian, 116%; with IGROV1 ovarian, 162%. Further, the growth in the assay with OVCAR-3 ovarian was 113%; in the assay on HS 578T breast, 124%; with NCI/ADR-RES ovarian, 114%; with T-47D breast, 109%; with BT-549 breast, 75.6%; with MDA-MB-435 melanoma, 121%. Also, the growth in the assay with SW-620 colon is 107%; in the assay with MCF7 breast, 96.2%; with HCT-116 colon it was 103%.
Take `O=C(/C=C/C12c3ccccc3C(c3ccccc31)C1C(=O)NC(=O)C12)c1ccccc1` (stereo not drawn): the growth is 20.9% in the assay with SR leukemia; 5.51% (active) with RPMI-8226 leukemia; 26.4% in the assay on OVCAR-5 ovarian; 39.4% with OVCAR-4 ovarian; 19.8% with IGROV1 ovarian; 2.7% (active) in the assay with OVCAR-3 ovarian. In addition, the growth in the assay with HS 578T breast is 14.4%; in the assay on NCI/ADR-RES ovarian it was 5.9% (active); with T-47D breast, 51.7%; in the assay with BT-549 breast, 23.6%; in the assay on MDA-MB-435 melanoma it was 13.8%; in the assay with SW-620 colon it was 19.1%. In addition, the growth in the assay with MCF7 breast was 9.25% (active); with HCT-116 colon, 14.3%; with HCC-2998 colon it was 10.4%; with KM12 colon it was 9.85% (active).
